Data taken from PubChem BioAssay AID1851 (National Center for Advancing Translational Sciences (NCATS), 2009).
Values joined by “and” are separate entries in the source; they are usually repeats but may differ in a detail not shown here. Equal values may be shown once. Screen size: about 16,000 compounds; about 2,600 (16%) were called active. Roughly 20% stayed inconclusive and do not appear here. The call rests on the fitted dose curve; in most records, active means well fitted curve in the direction sought with a large enough effect; inconclusive means small, poorly fitted or top-dose-only effect, or effect the other way; inactive means no such curve, though single readings can be large or run the other way. A selection follows. Peptide text beside a SMILES is read from it. * marks the point of attachment. Cbz = O=C(OCc1ccccc1)*

What follows are compounds tested against Cytochrome P450 2D6 (Homo sapiens) (UniProt P10635) (assay: Cytochrome panel assay with activity outcomes). Details: recombinant CYP, pro-luciferin dealkylation, luminescence, p450-cyp2d6; series mostly up to 57.1 µM; activity, negative = inhibition: at the top concentration.
Chain of Cytochrome P450 2D6 (Homo sapiens) (P10635 whole entry, looked up): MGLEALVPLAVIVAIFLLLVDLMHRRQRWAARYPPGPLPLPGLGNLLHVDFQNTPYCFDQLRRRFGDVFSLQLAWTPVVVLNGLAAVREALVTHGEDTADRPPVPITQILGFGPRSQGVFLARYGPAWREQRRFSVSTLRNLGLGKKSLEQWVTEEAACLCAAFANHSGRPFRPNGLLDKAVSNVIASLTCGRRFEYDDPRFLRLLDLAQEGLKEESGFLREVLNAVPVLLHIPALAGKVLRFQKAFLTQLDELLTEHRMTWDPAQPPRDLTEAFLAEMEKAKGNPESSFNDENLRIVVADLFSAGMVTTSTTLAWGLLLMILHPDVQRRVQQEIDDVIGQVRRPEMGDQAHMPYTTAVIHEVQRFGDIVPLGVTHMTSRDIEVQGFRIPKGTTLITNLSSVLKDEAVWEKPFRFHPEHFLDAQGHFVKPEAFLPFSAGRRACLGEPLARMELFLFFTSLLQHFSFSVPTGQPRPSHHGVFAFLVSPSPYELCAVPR
On the % scale 0 is the no-effect control and ±100 the full control effect.

Structure (SMILES)	activity, negative = inhibition	AC50
CCC(=O)NCCNC(=O)c1c(SC)nsc1SC	-20.3% (inactive)	–
NC(N)=N/N=C(\c1ccc(Cl)cc1)C1CC1	1.81% [at 11.4 µM] (inactive)	–
O=c1c(C=Nc2ccc(Oc3ccccc3)cc2)c[nH]n1-c1cccc(Cl)n1	-11.3% (inactive)	–
C/C(=N\n1nnnc1Nc1ccccc1)c1ccc(N)cc1	2.96% (inactive)	–
C[C@@H](CCc1ccccc1)NC[C@H](O)c1ccc(O)c(C(N)=O)c1	–	3.98 µM (active) and 2 µM (active)
O=C1C(Cl)=C(Nc2ccc(S(=O)(=O)Nc3ccccn3)cc2)C(=O)c2ccccc21	–	3.16 µM (active)
CCOC(=O)c1ccc(-c2ccc(/C=C(\C#N)C(=O)NCC3CCCO3)o2)cc1 (stereo not drawn)	-17.3% (inactive)	–
N[C@@H](C(=O)O)[C@H](CC(=O)O)c1ccc(Cl)cc1	–	2.51 µM (active)
O=C(O)CCCCCNC(=O)c1ccccc1Br	15.5% (inactive)	–
N/C(=N\O)c1cn([C@@H]2O[C@@H](CO)[C@H](O)[C@@H]2O)c2ncnc(NO)c12	14.4% [at 11.4 µM] (inactive)	–
CNC(=O)c1sc(-c2cccnc2)nc1C	1.87% (inactive)	–
NC1=NC(=O)/C(=C/c2cccs2)S1	20.3% (inactive)	–
CC[C@H](CN(C)C)C(=O)c1ccco1	-4.86% [at 11.4 µM] (inactive)	–
CN(Cc1ccco1)c1ncnc2ccc(-c3ccccc3Cl)cc12	–	7.94 µM (active)
CC1(C)[C@@H]2CC[C@]1(C)[C@@H](OC(=O)/C=C\c1ccccc1)C2	2.99% [at 11.4 µM] (inactive)	–
C#CCCCO/N=C1/[C@H]2O[C@@H]2[C@@H](O)[C@H]2[C@H]1CCn1c(=O)n(Cc3cc4c(cc3Cl)OCO4)c(=O)n12	-0.473% [at 11.4 µM] (inactive)	–
Cc1ccc(-c2nc3ccccc3s2)cc1NC(=O)c1cc(-n2cnnc2)ccc1Cl	-3.13% (inactive)	–
CN(C)c1ccc(-c2ccc3ncnc(N(C)C)c3c2)cc1	6.19% (inactive)	–
Oc1cc(O)c2c(c1)O[C@H](c1ccc(O)c(O)c1)[C@@H](O)[C@@H]2c1c(O)cc(O)c2c1O[C@@H](c1ccc(O)c(O)c1)[C@H](O)C2	-5.15% [at 11.4 µM] (inactive)	–
CC(C)Cn1c(C(C)C)nc([N+](=O)[O-])c1S(=O)(=O)c1ccc(F)cc1	18.2% (inactive)	–
Cc1nc(Oc2ccc(Cl)cc2)c2oc3ccccc3c2n1	-7.69% (inactive)	–
CCCCOc1ccc(C(=O)CCN2CCCCC2)cc1	–	5.01 µM (active)
CCOC(=O)c1cc2c(=O)n3ccccc3nc2n(CCOC)c1=NC(=O)C(C)(C)C	23.5% (inactive)	–
C[N+]1(C)CCC(OC(=O)C(c2ccccc2)c2ccccc2)CC1	-11.7% (inactive)	–

Structure (SMILES)	activity, negative = inhibition	AC50
CCC(C)NC(=O)c1ccccc1NC(=O)Nc1ccccc1 (stereo not drawn)	3.52% (inactive)	–
CC(C)(C)CNCCO	17.6% [at 11.4 µM] (inactive)	–
CC(C)=CCC/C(C)=C/CO/N=C1/[C@H]2O[C@@H]2[C@@H](O)[C@H]2[C@H]1CCn1c(=O)n(-c3ccccc3)c(=O)n12	-3.53% [at 11.4 µM] (inactive)	–
COc1ccc2[nH]cc(CCNc3nc(-c4ccc(N(C)C)cc4)nc4ccccc34)c2c1	–	7.94 µM (active)
Cc1ccc(COc2ccc(Br)cc2/C=N/O)cc1	–	17.8 µM (active)
O=C(O)c1ccccc1C1c2ccccc2Oc2ccccc21	-7.56% [at 11.4 µM] (inactive)	–
O=S(=O)(c1cccc2cnccc12)N1CCNCC1	-11.8% (inactive)	–
COCCn1c(=O)c(-c2cccs2)nc2cnc(Oc3ccc(OC)cc3)nc21	-3.23% (inactive)	–
CNCCC=C1c2ccccc2C=Cc2ccccc21	–	5.01 µM (active)
Cn1c(=O)c(-c2ccc(F)cc2)nc2cnc(Oc3ccccc3)nc21	1.71% (inactive)	–
C/C(CCC(=O)OC[C@@H]1O[C@H](C#Cc2ccccc2)C=C[C@@H]1Oc1ccc(C)cc1)=N/OC[C@@H](C)[C@H](OCc1ccccc1)C(C)C	-14.2% [at 11.4 µM] (inactive)	–
Cc1cc(C)cc(-n2nnnc2SCC(=O)Nc2nc(-c3ccc(Cl)cc3)cs2)c1	-11.9% (inactive)	–
CCOC(=O)CC(=O)CSc1nc(-c2ccccc2)cc(-c2ccc(Cl)cc2)c1C#N	9.93% (inactive)	–
CN(C(=O)CCCOc1ccc2[nH]c(=O)ccc2c1)C1CCCCC1	-4.66% (inactive)	–
Cc1cc(NC(=O)CSc2ccc3nnc(-c4ccc(F)cc4)n3n2)no1	-8.11% (inactive)	–
COC(=O)CCC(NC(=O)OCc1ccccc1)C(=O)NC(CC(C)C)C(=O)OC (stereo not drawn) (Cbz-Glu(OMe)-Leu-OMe; configuration not given here)	15.2% (inactive)	–
O=c1c(-c2ccccc2)nc2cnc(N3CCNCC3)nc2n1Cc1ccc(F)cc1	-15.7% (inactive)	–
O=c1c(-c2cccs2)nc2cncnc2n1Cc1ccccc1	-2.29% (inactive)	–
CC1(C)CO[C@H](CC(=O)O)CN1	–	0.00631 µM (active)
O=c1c(-c2ccccc2)nc2cnc(N3CCOCC3)nc2n1-c1ccccc1	-6.6% (inactive)	–
CN1Cc2c(N)cccc2[C@H](c2ccccc2)C1	–	31.6 µM (active) and 6.31 µM (active)
O=C(CSc1nc2nc(-c3cccs3)cc(C(F)(F)F)c2c(=O)[nH]1)NCc1ccco1	–	inactive
COCCNc1ncncc1-c1c(C)noc1C	4.62% (inactive)	–
O=C(c1cccc(F)c1)N1CCC2(CC1)CN(Cc1ccccc1)C2	–	5.01 µM (active)

Structure (SMILES)	activity, negative = inhibition	AC50
CS(=O)(=O)N1CCC2(CC1)CN(Cc1cc(C(F)(F)F)cc(C(F)(F)F)c1)C2	–	0.398 µM (active)
COC(=O)N1CCC2(CC1)CN(C(=O)Nc1ccccc1)C2	-7.42% (inactive)	–
C#CCCCO/N=C1/C[C@@H](O)[C@@H](O)[C@@H]2[C@@H]3C(=O)N(CCC(=O)OCC)C(=O)[C@H]3CC[C@H]12	5.95% [at 11.4 µM] (inactive)	–
CCCCCn1c(CN2CCN(c3cc(Cl)ccc3C)CC2)nc2c1c(=O)[nH]c(=O)n2C	–	8.91 µM (active)
CC1(C)CC(NC(=O)c2ccc3c(c2)OCO3)CC(C)(C)N1	-9.2% (inactive)	–
O=C(CCCn1c(=S)[nH]c2cc3c(cc2c1=O)OCO3)N1CCN(c2ncccn2)CC1	–	5.01 µM (active)
O=C=Nc1ccc(Cc2ccc(N=C=O)cc2)cc1 (tested in a mixture with another compound)	6.78% [at 11.4 µM] (inactive)	–
Cc1ccc(SC(C)C(=O)NCc2cccnc2)cc1 (stereo not drawn)	-6.56% (inactive)	–
Cc1ccc(C(=O)C(OC(=O)CCC(=O)Nc2cccc(C)c2)c2ccccc2)cc1 (stereo not drawn)	–	28.2 µM (active)
O=C(O)/C=C\C(=O)Nc1cccc2c1-c1ccccc1C2=O	10.1% [at 11.4 µM] (inactive)	–
O=S(=O)(c1ccccc1)N1N=C(c2cccs2)CC1c1ccc(Br)cc1 (stereo not drawn)	–	1.12 µM (active)
Cc1cc(O)c(C(C)C)cc1NC(=O)Nc1cccc2ccccc12	-5.76% [at 11.4 µM] (inactive)	–
Nc1nc2ncc(CNc3ccc(C(=O)N[C@@H](CCC(=O)O)C(=O)O)cc3)nc2c(=O)[nH]1	4.78% [at 25.6 µM] (inactive)	–
CCCCN(c1ccccc1)c1ncnc2c1cnn2C	-12.5% [at 11.4 µM] (inactive)	–
O=C(/C=C/c1ccc2ccccc2c1)c1ccoc1	-5.53% (inactive)	–
CNc1nc(-c2ccc(N(C)C)cc2)nc2ccccc12	–	12.6 µM (active)
CCCCSc1nc(C)cc(NC(=S)Nc2ccc(OC)cc2)n1	-0.097% (inactive)	–
CC(/C=C/c1ccco1)=N/NC(=O)c1ccccc1Cl	-12.5% (inactive)	–
Cc1cc(Cl)ccc1NC(=O)CN1CCC(C(O)(c2ccccc2)c2ccccc2)CC1	–	14.1 µM (active)
Oc1ccc(Cc2nccc3cc(O)c(O)cc23)cc1O	–	1.26 µM (active)
Fc1cccc(F)c1C(Nc1nncs1)Nc1nncs1	19.1% [at 11.4 µM] (inactive)	–
Cn1c(=O)[nH]c(=O)c2c1nc(CN1CCOCC1)n2Cc1ccccc1	6.42% (inactive)	–
CC(=O)O[C@H]1C2=CO[C@H](C)[C@H]3[C@H]4C5=C([C@H](O)[C@H]6O[C@@H]6C5=O)[C@H](O[C@H]4C)[C@@]23C(=O)[C@H]2O[C@@H]21	17.5% [at 11.4 µM] (inactive)	–
O=C(CSc1nc2ccc([N+](=O)[O-])cc2s1)c1ccc2ccccc2c1	-13.4% [at 11.4 µM] (inactive)	–

Structure (SMILES)	activity, negative = inhibition	AC50
Cn1cnnc1SCC(=O)OCN1C(=O)c2ccccc2C1=O	21.6% (inactive)	–
COc1cccc(-c2nc(NCCc3c[nH]c4ccc(OC)cc34)c3ccccc3n2)c1	–	20 µM (active)
CN1CCN(c2ncc3nc(-c4ccc(Cl)cc4)c(=O)n(Cc4cccs4)c3n2)CC1	-9.03% (inactive)	–
O=S(=O)(c1ccccc1)N1CCC[C@@]2(CCN(Cc3nccs3)C2)C1	–	2.51 µM (active)
Cc1n[nH]c(=O)[nH]c1=O	-2.55% [at 25.6 µM] (inactive)	–
COc1ccc(Cc2nnc(NC(=O)c3ccc(Cl)c([N+](=O)[O-])c3)s2)cc1	9.11% (inactive)	–
O=C(COc1ccc2ccccc2c1Br)NNC(=O)Nc1ccccc1	30.8% (inactive)	–
C=CCNC(=O)CC(=O)N/N=C/c1cccc(Br)c1	-2.86% (inactive)	–
O=c1c(-c2ccc(F)c(F)c2)nc2cncnc2n1-c1ccccc1	-7.35% (inactive)	–
Cc1nc(S(=O)(=O)N(C)c2ccccc2)c(C#N)c(C)c1Cl	-18.8% (inactive)	–
COc1ccc(CNC(=O)Nc2cccs2)cc1OC	-3.61% (inactive)	–
O=C(C(Cc1ccccc1)N1C(=O)C2C3CCC(C3)C2C1=O)N1CCCCC1 (stereo not drawn)	-5.07% (inactive)	–
CC(=O)Nc1ccc(N2CCCCC2)cc1	-9.74% (inactive)	–
C/C(=N\NC(N)=O)c1ccc(Cl)cc1	-3.5% (inactive)	–
Cc1ccc(C(=O)NC(=S)Nc2cc(-c3nc4ccccc4s3)ccc2C)cc1	5.16% (inactive)	–
NC(=S)NCCC[C@@H](N)C(=O)O	-2% (inactive)	–
COc1ccc(-c2coc3cc4oc(=O)cc(C)c4cc23)cc1F	-4.68% (inactive)	–
Cc1ncc(CSC(=N)N)n1Cc1ccccc1	-11.5% [at 11.4 µM] (inactive)	–
COc1ccc(S(=O)(=O)NC2(C(F)(F)F)N=C3SCCN3C2=O)cc1 (stereo not drawn)	8.37% (inactive)	–
COc1ccc(NC(=O)c2cc3n(n2)C(C(F)(F)F)CC(c2ccc4c(c2)OCO4)N3)cc1OC (stereo not drawn)	1.1% (inactive)	–
CCOP(=O)(OCC)c1nc(/C=C/c2ccccc2)oc1NCc1ccccc1	-19.8% (inactive)	–
